# Measured values as given in ChEMBL document CHEMBL1961873, “Compounds: GSK PKIS; Assays: Nanosyn kinase panel” (2012).
# Columns and labels:
# [1] = biological target: Serine/threonine-protein kinase 26 (Homo sapiens) (UniProt Q9P289); conditions: at 1 µM;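 also: mean inhibition of MST4 kinase activity, reported from the GSK PKIS inhibitor-set screening panel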
# [2] = biological target: Serine/threonine-protein kinase PAK 1 (Homo sapiens) (UniProt Q13153); conditions: at 0.1 µM
# [3] = biological target: Serine/threonine-protein kinase PAK 1 (Homo sapiens) (UniProt Q13153); conditions: at 1 µM
# [4] = biological target: Serine/threonine-protein kinase PAK 2 (Homo sapiens) (UniProt Q13177); conditions: at 0.1 µM
# Serine/threonine-protein kinase PAK 2 (Homo sapiens), sequence (Q13177 whole entry): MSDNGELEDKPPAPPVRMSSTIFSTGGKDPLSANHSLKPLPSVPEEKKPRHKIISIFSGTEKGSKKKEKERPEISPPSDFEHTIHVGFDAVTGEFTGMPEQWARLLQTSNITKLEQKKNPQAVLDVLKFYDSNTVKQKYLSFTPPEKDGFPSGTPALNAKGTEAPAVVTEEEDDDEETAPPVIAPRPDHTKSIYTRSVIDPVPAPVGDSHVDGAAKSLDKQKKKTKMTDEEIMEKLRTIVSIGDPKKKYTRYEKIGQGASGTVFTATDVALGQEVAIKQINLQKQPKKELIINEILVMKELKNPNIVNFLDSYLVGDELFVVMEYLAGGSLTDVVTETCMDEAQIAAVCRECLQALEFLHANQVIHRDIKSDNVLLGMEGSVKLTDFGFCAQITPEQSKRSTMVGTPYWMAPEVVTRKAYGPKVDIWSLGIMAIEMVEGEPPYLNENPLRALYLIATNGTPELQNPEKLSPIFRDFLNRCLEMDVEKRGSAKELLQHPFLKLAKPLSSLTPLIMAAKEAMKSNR
# [5] = biological target: Serine/threonine-protein kinase PAK 2 (Homo sapiens) (UniProt Q13177); conditions: at 1 µM
# [6] = biological target: Serine/threonine-protein kinase PAK 3 (Homo sapiens) (UniProt O75914); conditions: at 0.1 µM
# Serine/threonine-protein kinase PAK 3 (Homo sapiens), sequence (O75914 whole entry, looked up): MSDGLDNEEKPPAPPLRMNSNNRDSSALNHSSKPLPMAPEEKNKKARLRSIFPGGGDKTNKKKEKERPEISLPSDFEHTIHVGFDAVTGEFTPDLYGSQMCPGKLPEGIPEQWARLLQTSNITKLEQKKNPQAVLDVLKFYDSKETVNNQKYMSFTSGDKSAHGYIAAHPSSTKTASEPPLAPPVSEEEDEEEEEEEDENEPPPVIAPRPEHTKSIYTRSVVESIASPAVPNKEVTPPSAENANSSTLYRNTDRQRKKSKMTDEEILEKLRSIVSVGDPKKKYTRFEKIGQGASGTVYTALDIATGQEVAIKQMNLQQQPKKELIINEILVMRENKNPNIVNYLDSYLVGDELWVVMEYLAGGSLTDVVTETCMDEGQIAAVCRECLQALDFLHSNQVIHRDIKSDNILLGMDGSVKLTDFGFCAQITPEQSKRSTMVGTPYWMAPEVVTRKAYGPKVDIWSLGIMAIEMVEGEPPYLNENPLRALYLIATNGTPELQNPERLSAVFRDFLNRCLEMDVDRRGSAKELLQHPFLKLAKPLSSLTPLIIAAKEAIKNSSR
# [7] = biological target: Serine/threonine-protein kinase PAK 3 (Homo sapiens) (UniProt O75914); conditions: at 1 µM
# [8] = biological target: Serine/threonine-protein kinase PAK 5 (Homo sapiens) (UniProt Q9P286); conditions: at 0.1 µM
# Serine/threonine-protein kinase PAK 5 (Homo sapiens), sequence (Q9P286 whole entry, looked up): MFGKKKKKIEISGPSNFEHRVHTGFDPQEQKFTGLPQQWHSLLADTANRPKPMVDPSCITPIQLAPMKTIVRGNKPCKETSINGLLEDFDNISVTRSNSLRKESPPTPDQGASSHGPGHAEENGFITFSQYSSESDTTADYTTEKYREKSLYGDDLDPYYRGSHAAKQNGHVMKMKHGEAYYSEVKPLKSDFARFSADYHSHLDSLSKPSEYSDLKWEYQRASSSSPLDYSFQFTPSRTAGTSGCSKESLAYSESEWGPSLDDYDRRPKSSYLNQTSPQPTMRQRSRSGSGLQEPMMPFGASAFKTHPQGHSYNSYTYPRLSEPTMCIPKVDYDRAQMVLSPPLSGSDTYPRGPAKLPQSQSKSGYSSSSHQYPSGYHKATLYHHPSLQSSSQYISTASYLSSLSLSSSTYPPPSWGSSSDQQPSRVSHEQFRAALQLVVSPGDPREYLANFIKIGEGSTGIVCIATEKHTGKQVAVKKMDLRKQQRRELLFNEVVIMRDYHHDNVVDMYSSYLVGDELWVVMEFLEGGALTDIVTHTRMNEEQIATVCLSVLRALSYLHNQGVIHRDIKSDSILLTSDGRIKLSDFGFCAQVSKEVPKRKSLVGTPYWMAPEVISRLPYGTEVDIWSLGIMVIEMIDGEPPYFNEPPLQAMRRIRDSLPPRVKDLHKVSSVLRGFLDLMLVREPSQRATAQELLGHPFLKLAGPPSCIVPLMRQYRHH
# [9] = biological target: Serine/threonine-protein kinase PAK 5 (Homo sapiens) (UniProt Q9P286); conditions: at 1 µM
# [10] = biological target: Serine/threonine-protein kinase PAK 6 (Homo sapiens) (UniProt Q9NQU5); conditions: at 0.1 µM;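 also: mean PAK6 inhibition reported from the GSK PKIS screen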
# Serine/threonine-protein kinase PAK 6 (Homo sapiens), sequence (Q9NQU5 whole entry, looked up): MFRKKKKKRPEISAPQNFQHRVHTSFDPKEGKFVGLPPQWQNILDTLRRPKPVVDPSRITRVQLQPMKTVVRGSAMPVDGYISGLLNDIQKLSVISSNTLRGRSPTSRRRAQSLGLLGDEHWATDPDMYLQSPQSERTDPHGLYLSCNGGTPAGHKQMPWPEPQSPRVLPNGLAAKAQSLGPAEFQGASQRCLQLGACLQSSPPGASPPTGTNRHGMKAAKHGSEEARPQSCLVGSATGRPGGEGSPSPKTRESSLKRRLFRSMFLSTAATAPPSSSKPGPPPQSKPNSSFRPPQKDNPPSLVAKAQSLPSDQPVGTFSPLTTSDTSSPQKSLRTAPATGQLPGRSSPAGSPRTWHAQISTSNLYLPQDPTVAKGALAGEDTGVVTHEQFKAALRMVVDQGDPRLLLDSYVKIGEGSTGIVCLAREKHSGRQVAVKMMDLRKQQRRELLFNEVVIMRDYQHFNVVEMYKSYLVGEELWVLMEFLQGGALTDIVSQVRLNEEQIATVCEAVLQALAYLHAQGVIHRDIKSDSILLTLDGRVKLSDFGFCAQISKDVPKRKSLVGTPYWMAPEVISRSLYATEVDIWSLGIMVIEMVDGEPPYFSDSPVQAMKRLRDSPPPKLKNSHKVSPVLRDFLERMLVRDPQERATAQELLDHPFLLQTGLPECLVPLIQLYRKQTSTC
# Serine/threonine-protein kinase PAK 1 (Homo sapiens), sequence (Q13153 whole entry): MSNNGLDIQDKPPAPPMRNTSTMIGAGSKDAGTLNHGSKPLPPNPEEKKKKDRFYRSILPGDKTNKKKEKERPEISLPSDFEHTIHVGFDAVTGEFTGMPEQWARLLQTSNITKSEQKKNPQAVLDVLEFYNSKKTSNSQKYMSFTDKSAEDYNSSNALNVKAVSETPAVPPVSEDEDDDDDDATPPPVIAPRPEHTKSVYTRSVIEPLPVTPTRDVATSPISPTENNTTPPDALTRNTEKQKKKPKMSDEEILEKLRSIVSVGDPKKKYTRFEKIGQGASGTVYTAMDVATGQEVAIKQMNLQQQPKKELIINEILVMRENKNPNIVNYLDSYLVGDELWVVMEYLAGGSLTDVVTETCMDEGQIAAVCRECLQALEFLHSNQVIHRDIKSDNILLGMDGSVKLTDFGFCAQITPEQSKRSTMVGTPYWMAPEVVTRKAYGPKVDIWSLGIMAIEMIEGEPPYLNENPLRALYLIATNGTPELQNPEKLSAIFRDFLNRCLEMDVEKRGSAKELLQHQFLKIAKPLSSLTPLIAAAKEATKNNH
# Serine/threonine-protein kinase 26 (Homo sapiens), sequence (Q9P289 2-416 limits assumed): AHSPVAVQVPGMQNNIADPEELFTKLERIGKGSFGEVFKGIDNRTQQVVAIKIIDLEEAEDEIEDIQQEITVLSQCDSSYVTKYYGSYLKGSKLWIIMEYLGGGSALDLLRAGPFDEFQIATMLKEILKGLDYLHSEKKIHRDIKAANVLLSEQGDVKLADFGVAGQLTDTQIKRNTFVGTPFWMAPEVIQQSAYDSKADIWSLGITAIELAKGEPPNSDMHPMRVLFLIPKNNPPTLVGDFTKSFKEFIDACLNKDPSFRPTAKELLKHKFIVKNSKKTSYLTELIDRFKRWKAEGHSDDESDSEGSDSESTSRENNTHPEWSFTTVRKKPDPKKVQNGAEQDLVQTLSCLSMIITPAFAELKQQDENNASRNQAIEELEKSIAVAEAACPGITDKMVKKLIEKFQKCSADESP
Structure (SMILES),inhibition [1],inhibition [2],inhibition [3],inhibition [4],inhibition [5],inhibition [6],inhibition [7],inhibition [8],inhibition [9],inhibition [10]
NS(=O)(=O)c1cccc(Nc2cc(-c3ccc(F)cc3)n[nH]2)c1,0.86%,3.94%,8.53%,1.36%,1.54%,3.88%,4.82%,10.3%,11.7%,2.82%
COc1ccc(-c2nn3ncccc3c2-c2ccnc(Nc3cccc(C(F)(F)F)c3)n2)cc1,-0.52%,6.36%,5.19%,0.91%,-0.8%,3.37%,3.1%,1.8%,1.57%,-2.15%
CN(C)C(=O)O[C@H]1CN[C@H](C#Cc2cc3ncnc(Nc4ccc(OCc5cccc(F)c5)c(Cl)c4)c3s2)C1,-0.62%,4.28%,2.22%,1.72%,-0.31%,2.53%,4.3%,4.8%,1.82%,9.3%
Cc1ccc(Nc2ccnc(Nc3cccc(C(N)=O)c3)n2)cc1O,2.75%,5.46%,8.57%,1.77%,1.45%,3.06%,3.98%,5.17%,11.2%,–
Cc1ccc(NC(=O)CC2CC2)cc1-c1ccc(C(=O)NCC2CC2)cc1,0.9%,5.24%,4.74%,1.76%,1.56%,3.33%,4.25%,6.64%,5.74%,–
N#Cc1cccc(Nc2nccc(-c3cnn4ncccc34)n2)c1,3.34%,8.03%,7.42%,1.67%,3.52%,3.6%,5.22%,0.7%,12.7%,-4.74%
Cc1cc(-c2ccccn2)cc(C)c1/C=C/c1cncc(-c2nn[nH]n2)c1,5.19%,6.38%,6.81%,1.95%,2.95%,4.9%,5.22%,1.64%,0.08%,–
O=C1Nc2ccccc2/C1=C/Nc1ccc2[nH]c(=O)[nH]c2c1,2.72%,10.5%,7.51%,0.87%,1.53%,7.05%,5.03%,5.25%,3.2%,-6.58%
c1ccc(Nc2ncc(-c3ccccc3)o2)cc1,0.04%,6.49%,10.6%,0.76%,2.87%,5.16%,4.34%,2.74%,2.9%,–
CS(=O)(=O)CCNCc1nc(-c2ccc3ncnc(Nc4ccc(OCc5cccc(C(F)(F)F)c5)cc4)c3c2)cs1,1.5%,1.25%,3.12%,-0.05%,-0.1%,2.76%,5.04%,2.81%,1.26%,–
[O-][S+]1CCN(Cc2ccc(-c3ccc4ncnc(Nc5ccc(OCc6ccccc6)c(Cl)c5)c4c3)o2)CC1,1.64%,2.5%,4.24%,0.11%,0.24%,0.99%,2.19%,2.51%,1.72%,-9.51%
Cc1ccc2c(-c3ccnc(Nc4ccc5c(c4)OCCO5)n3)c(-c3ccc(C(F)(F)F)cc3)nn2n1,0.53%,0.57%,2.13%,0.68%,-0.11%,2%,0.74%,-9.67%,-4.92%,7.58%
Cc1cc(O)cc(C)c1/C=C/c1cncc(C(=O)N(C)C)c1,1.13%,2.77%,6.81%,1.73%,0.38%,-0.76%,2.83%,3.14%,6.26%,7.18%
COc1cc2ncn(-c3cc(OCc4ccccc4S(C)(=O)=O)c(C#N)s3)c2cc1OC,0.22%,6.88%,5.61%,0.99%,2.17%,4.63%,5.52%,3.87%,4.97%,4.22%
Nc1ccc(C#Cc2cncnc2Nc2ccc(OCc3cccc(F)c3)c(Cl)c2)cc1,-2.17%,0.57%,1.46%,0.83%,0.22%,3.57%,2.79%,0.61%,2.79%,-4.23%
Cc1ccc(C(=O)NC2CC2)cc1-c1ccc2[nH]ncc2c1,-0.24%,-0.61%,-2.6%,-3.3%,-4.55%,-4.8%,-3.91%,-4.55%,-2.43%,1.46%
Cc1ccc2c(-c3ccnc(Nc4cccc(C(F)(F)F)c4)n3)c(-c3ccccc3)nn2n1,13.3%,9.96%,8.06%,1.38%,1.7%,5.11%,5.68%,-4.38%,-7%,–

Structure (SMILES),inhibition [1],inhibition [2],inhibition [3],inhibition [4],inhibition [5],inhibition [6],inhibition [7],inhibition [8],inhibition [9],inhibition [10]
NC(=O)c1sc(-n2cnc3ccccc32)cc1OCc1ccccc1Br,-2.12%,6.29%,10%,1.42%,2.45%,4.83%,5.89%,2.59%,5.06%,–
COc1cccc(-n2ncc3c(N/N=C/c4ccc(C)cc4)ncnc32)c1,-3.2%,10%,9.32%,1.75%,1.47%,6.06%,6.42%,6.1%,10.7%,–
CCn1c(-c2nonc2N)nc2c(C#CC(C)(C)O)nc(OCCNC)cc21,-1.03%,8.56%,5.49%,1.23%,2.27%,3.16%,5.05%,3.8%,12.5%,–
CCS(=O)(=O)c1ccc(OC)c(Nc2nccc(N(C)c3ccc4c(C)n[nH]c4c3)n2)c1,0.16%,3.86%,6.28%,1.58%,1.86%,5.97%,5.09%,1.92%,0.85%,–
COc1cc2ncnc(Nc3ccc4c(cnn4Cc4ccccc4)c3)c2cc1OC,-2.02%,4.26%,6.92%,1.54%,2.6%,2.02%,3.19%,1.77%,2.16%,–
NC(=O)c1cccc(Nc2nccc(Nc3cccc(F)c3)n2)c1,2.97%,0.29%,2.79%,0.32%,0.69%,0.23%,2.37%,-1.35%,1.21%,–
CCOc1nccc2c1nc(-c1nonc1N)n2CC,-0.82%,5.11%,2.07%,0.86%,1.74%,3.24%,4.4%,7.54%,6.11%,5.85%
Cc1ccc(O)cc1Nc1ccnc2ccc(S(C)(=O)=O)cc12,-0.56%,9.27%,13.3%,2.82%,2.56%,5.79%,6.05%,1.8%,8.34%,-3.21%
Oc1cccc(-c2nc(-c3ccccc3)[nH]c2-c2ccncc2)c1,4.67%,6.65%,6.51%,2.18%,1.52%,3.47%,3.48%,11.4%,15.7%,–
CN1CCN(C(=O)c2ccc(NC(=O)Nc3ccc(N(C)c4ccnc(Nc5ccc(CS(C)(=O)=O)cc5)n4)cc3)cc2)CC1,12.8%,-0.46%,6.1%,0.16%,1.51%,1.85%,5.09%,3.35%,17.6%,–
NS(=O)(=O)c1ccc(-c2cc3ccncc3cc2OCc2ccccc2)cc1,0.38%,5.31%,6.13%,1.08%,0.46%,3.48%,4.21%,1.12%,-3.7%,–
COC(=O)c1ccc2c(c1)C(=Cc1cc(Br)c(O)c(Br)c1)C(=O)N2,15.1%,8.19%,10.1%,1.7%,1.99%,4.21%,5.43%,7.06%,10.8%,–
COc1cccc(-n2nc(C)c3c(N/N=C(\C)c4ccncc4)ncnc32)c1,1.92%,-1.07%,5.57%,-1.35%,-0.3%,0.46%,2.49%,-0.74%,-1.22%,–
CN(C)c1cc2c(Nc3ccc4c(cnn4Cc4ccccc4)c3)ncnc2cn1,-0.54%,6.36%,6.67%,0.73%,0.51%,3.07%,3.39%,-1.52%,-2.02%,4.32%
O=S(=O)(CCOCc1ccc(-c2ccc3ncnc(Nc4ccc(OCc5cccc(F)c5)c(Cl)c4)c3c2)o1)c1ccccc1,0.25%,4.98%,5.84%,-0.35%,0.7%,0.57%,2.12%,0.21%,-1.3%,–
COc1cc(Nc2nccc(-c3cnn4ncccc34)n2)cc(OC)c1,4.52%,-0.14%,2.57%,-0.1%,2.59%,0.77%,3.43%,-6.63%,9.42%,-2.46%
Nc1nccc(-c2c(-c3ccc(F)cc3)ncn2CCCN2CCOCC2)n1,11.2%,9.14%,6.55%,1.64%,1.75%,5.89%,4.41%,–,3.01%,-1.31%
